The values below come from PubChem BioAssay (NCATS).

Records with an inconclusive call do not appear. A call without a number means that no potency is given here. Activity calls are given as the source filed them. The call rests on the fitted dose curve; in most records, active means well fitted curve in the direction sought with a large enough effect; inconclusive means small, poorly fitted or top-dose-only effect, or another doubt; inactive means no such curve, though single readings can be large; an effect the other way counts as inactive or inconclusive.
Potency means the concentration at half of the fitted maximal effect.

Chain of Cytochrome P450 2C9 (Homo sapiens) (P11712 whole entry, looked up): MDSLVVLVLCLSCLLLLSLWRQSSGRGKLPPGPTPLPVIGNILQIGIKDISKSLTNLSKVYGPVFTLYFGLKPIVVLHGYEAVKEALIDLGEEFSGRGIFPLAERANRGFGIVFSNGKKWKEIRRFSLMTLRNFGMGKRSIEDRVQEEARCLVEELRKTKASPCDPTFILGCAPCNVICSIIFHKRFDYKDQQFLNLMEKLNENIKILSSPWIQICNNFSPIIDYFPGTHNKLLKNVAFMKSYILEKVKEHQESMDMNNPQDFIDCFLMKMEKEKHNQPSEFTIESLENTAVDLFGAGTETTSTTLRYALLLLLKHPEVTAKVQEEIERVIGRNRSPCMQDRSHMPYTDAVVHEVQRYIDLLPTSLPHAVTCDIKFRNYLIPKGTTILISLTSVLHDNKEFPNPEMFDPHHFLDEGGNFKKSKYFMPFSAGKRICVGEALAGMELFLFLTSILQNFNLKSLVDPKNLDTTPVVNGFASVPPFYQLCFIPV

One experiment deals with Cytochrome P450 2C9 (Homo sapiens) (UniProt P11712). Nature of the experiment: qHTS Assay for Inhibitors and Substrates of Cytochrome P450 2C9 (AID 883). Further: nearly all actives have a fitted effect of over 60% in size. To be noted: recombinant CYP2C9, luciferin-H luminescence, 60 min; series mostly up to 57.1 µM. The procedure, abridged:
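A luminogenic readout tracked human CYP2C9 (10nM) converting deoxyluciferin (100uM, at KM) in 25mM KPO4 during 60 min at 37C with regenerated NADPH. Values normalized to 57uM sulphaphenazole as complete inhibition.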
In general terms: In qHTS, concentration-response curves come from the screen itself.
Regarding `COc1ccc2[nH]cc(CCNc3ncnc4ccc(-c5ccc6c(c5)OCO6)cc34)c2c1`, the Potency is 126 nM (active).

In the case of `N[C@@H](C(=O)O)c1ccc(O)c(C(=O)O)c1`, the Potency entry is “inactive”.

In the case of `CC(C)CN1CCCC2(CCN(C(=O)c3ccco3)CC2)C1`, the Potency result is “inactive”.

In the case of `CC[C@@]12CCCN3CCc4c(n(c5ccccc45)[C@](O)(C(=O)OC)C1)[C@H]32`, the Potency result is “inactive”.

Take `COc1ccc2[nH]cc(CCNc3ncnc4ccc(-c5ccccc5C#N)cc34)c2c1`: the Potency is 316 nM (active).

In another experiment the target is Cytochrome P450 3A4 (Homo sapiens) (UniProt P08684). The experiment is described as follows: qHTS Assay for Inhibitors and Substrates of Cytochrome P450 3A4 (AID 884). Further: nearly all actives have a fitted effect of over 50% in size. To be noted: recombinant CYP3A4, Luciferin-PPXE luminescence; series mostly up to 57.1 µM. In short, it runs like this: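 Luminescent readout of luciferin produced by CYP3A4 (20 nM) dealkylation of Luciferin-PPXE, 25 uM (its KM). NADPH-driven reaction ran 60 min at RT after 10 min compound preincubation; data scaled to 57 uM ketoconazole as 100% inhibition.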
Chain of Cytochrome P450 3A4 (Homo sapiens) (P08684 whole entry, looked up): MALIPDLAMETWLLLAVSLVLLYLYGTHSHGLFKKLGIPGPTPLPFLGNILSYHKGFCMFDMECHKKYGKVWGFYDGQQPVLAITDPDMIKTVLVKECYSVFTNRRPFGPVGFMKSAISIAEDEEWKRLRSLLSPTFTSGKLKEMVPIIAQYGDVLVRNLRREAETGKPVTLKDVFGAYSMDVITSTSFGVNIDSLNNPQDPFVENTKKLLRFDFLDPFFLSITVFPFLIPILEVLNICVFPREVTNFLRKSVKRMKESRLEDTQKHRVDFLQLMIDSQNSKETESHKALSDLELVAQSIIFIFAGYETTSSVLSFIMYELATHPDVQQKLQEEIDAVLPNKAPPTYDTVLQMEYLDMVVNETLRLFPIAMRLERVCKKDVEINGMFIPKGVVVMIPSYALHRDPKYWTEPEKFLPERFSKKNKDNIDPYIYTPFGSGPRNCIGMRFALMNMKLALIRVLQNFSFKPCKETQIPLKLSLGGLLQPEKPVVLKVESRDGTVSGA
Consider `COc1ccc2[nH]cc(CCNc3ncnc4ccc(-c5ccc6c(c5)OCO6)cc34)c2c1`, for which the Potency is 2000 nM (active).

In the case of `CC[C@@H]1Cn2c(c3nc(-c4ccccc4)nc-3n(C)c2=O)N1`, the Potency entry is “inactive”.

Consider `C/C(=C\COc1cc(=O)[nH]c2ccccc12)CCC(O)C(C)(C)O` (stereo unspecified), for which the Potency entry was “inactive”.

`COc1cccc(-c2cc(NCCc3c[nH]c4ccc(OC)cc34)ncn2)c1`: the Potency is 7940 nM (active).

For the compound `COc1ccccc1CNc1ncnc2ccc(-c3ccccc3C#N)cc12`, the Potency is 3980 nM (active).

As to `Cc1ccccc1-c1ccc2ncnc(N(C)C)c2c1`, the Potency is 3160 nM (active).

Take `O=c1ccc2cc(O)c(O)cc2o1`: the Potency entry is “inactive”.

Consider `COc1ccc2[nH]cc(CCNc3nc(-c4ccc(C(=O)N(C)C)cc4)nc4ccccc34)c2c1`, for which the Potency was 2510 nM (active).

As to `CCCCCC/C=C\CCCCCCCc1cccc(O)c1C(=O)O`, the Potency result is “inactive”.

In the case of `Cc1cc(C)c(S(=O)(=O)Nc2ccccc2C(F)(F)F)c(C)c1`, the Potency was 2510 nM (active).

`CCCNC(=O)N1N=C(c2ccc(N)cc2)c2cc3c(cc2[C@H]1C)OCO3`: the Potency was 1260 nM (active).

Regarding `O=C(CCCc1ccc(-c2ccccc2F)cc1)Nc1ccc(O)cc1`, the Potency is 31600 nM (active).

Take `C=CCc1ccc(OC(=O)c2ccccc2)c(OC)c1`: the Potency was 5010 nM (active).

With `CN(Cc1ccco1)c1ncnc2ccc(-c3ccc4c(c3)OCO4)cc12`, the Potency was 2510 nM (active).

With `NC(Cc1ccc(O)c(O)c1)C(=O)O` (stereo unspecified), the Potency entry was “inactive”.

`COc1cc2ccc(=O)oc2cc1O`: the Potency result was “inactive”.

Consider `CCCCCCCNS(=O)(=O)c1cccc2c(Cl)cccc12`, for which the Potency is 7940 nM (active).

On to `COc1cc2c(cc1OC)C(=O)Cc1ccc3c(c1CN(C)CC2)OCO3`, for which the Potency result was “inactive”.

Take `COc1ccc2[nH]cc(CCNc3ncnc4ccc(-c5ccccc5C#N)cc34)c2c1`: the Potency is 2000 nM (active).

As for `CC(C)(C)c1cc(C(=O)/C=C/c2ccc(C(=O)O)cc2)cc(C(C)(C)C)c1`, the Potency is 20000 nM (active).

On to `CC(=O)Oc1ccccc1C(=O)Oc1ccccc1C(=O)O`, for which the Potency result was “inactive”.

A further experiment shares this target. The experiment is described as follows: qHTS Assay for Activators of Cytochrome P450 3A4 (AID 885). Further: nearly all actives have a fitted effect of over 65% in size. As to conditions: recombinant CYP3A4, Luciferin-PPXE luminescence, 60 min; series mostly up to 57.1 µM. The procedure, abridged:
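Human CYP3A4 dealkylates Luciferin-PPXE to luciferin, which luciferase detection converts to light. Substrate was at its KM (25uM), buffer 200mM KPO4, reaction 60 min at RT.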
As to `COc1ccc2[nH]cc(CCNc3ncnc4ccc(-c5ccc6c(c5)OCO6)cc34)c2c1`, the Potency result is “inactive”.

As for `CN=C1N[C@H](c2ccccc2)N(c2ccccc2)S1`, the Potency result is “inactive”.

In the case of `N#Cc1cccc(NC(=O)N2CC[C@@]3(CCCN(C(=O)c4cccc(F)c4)C3)C2)c1`, the Potency result was “inactive”.

Take `COc1cc(/C=C/C(=O)/C=C(O)/C=C/c2ccc(O)c(OC)c2)ccc1O`: the Potency entry was “inactive”.

Turning to `CC[C@@H]1Cn2c(c3nc(-c4ccccc4)nc-3n(C)c2=O)N1`, the Potency was 12600 nM (active).

With `CCCC[P+](CCCC)(CCCC)Cc1ccc(NC(=O)[C@@H](Cc2ccc3ccccc3c2)NC(=NC2CCCCC2)NC2CCCCC2)cc1`, the Potency entry was “inactive”.

As to `COc1cccc(-c2cc(NCCc3c[nH]c4ccc(OC)cc34)ncn2)c1`, the Potency entry was “inactive”.

As for `COc1ccccc1CNc1ncnc2ccc(-c3ccccc3C#N)cc12`, the Potency entry is “inactive”.

Consider `Cc1ccccc1-c1ccc2ncnc(N(C)C)c2c1`, for which the Potency entry was “inactive”.

Consider `O=c1ccc2cc(O)c(O)cc2o1`, for which the Potency entry is “inactive”.

As to `COc1ccc2[nH]cc(CCNc3nc(-c4ccc(C(=O)N(C)C)cc4)nc4ccccc34)c2c1`, the Potency result was “inactive”.

`Cc1cc(C)c(S(=O)(=O)Nc2ccccc2C(F)(F)F)c(C)c1`: the Potency result is “inactive”.

In the case of `CCCNC(=O)N1N=C(c2ccc(N)cc2)c2cc3c(cc2[C@H]1C)OCO3`, the Potency result was “inactive”.

For `O=C(CCCc1ccc(-c2ccccc2F)cc1)Nc1ccc(O)cc1`, the Potency result is “inactive”.

Consider `C=CCc1ccc(OC(=O)c2ccccc2)c(OC)c1`, for which the Potency result was “inactive”.

In the case of `CN(Cc1ccco1)c1ncnc2ccc(-c3ccc4c(c3)OCO4)cc12`, the Potency entry is “inactive”.

As to `CC(C)CN1CCCC2(CCN(C(=O)c3ccco3)CC2)C1`, the Potency result is “inactive”.

With `C=CCNC(=O)c1cc([N+](=O)[O-])cc2c(=O)[nH]c(Nc3ccc(Cl)c(Cl)c3)nc12`, the Potency entry is “inactive”.

With `CCCCCCCNS(=O)(=O)c1cccc2c(Cl)cccc12`, the Potency result was “inactive”.

As to `O=[N+]([O-])c1cccc2c[nH]nc12`, the Potency result was “inactive”.

In the case of `CC[C@@]12CCCN3CCc4c(n(c5ccccc45)[C@](O)(C(=O)OC)C1)[C@H]32`, the Potency result is “inactive”.

On to `COc1ccc2[nH]cc(CCNc3ncnc4ccc(-c5ccccc5C#N)cc34)c2c1`, for which the Potency entry is “inactive”.

As for `CC(C)(C)c1cc(C(=O)/C=C/c2ccc(C(=O)O)cc2)cc(C(C)(C)C)c1`, the Potency result is “inactive”.

The target of the next experiment is Cytochrome P450 2D6 (Homo sapiens) (UniProt P10635). The experiment is described as follows: qHTS Assay for Inhibitors and Substrates of Cytochrome P450 2D6 (AID 891). Further: nearly all actives have a fitted effect of over 60% in size. To be noted: recombinant CYP2D6, luciferin-ME EGE luminescence; series mostly up to 57.1 µM. In short, it runs like this: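 Luminescent read-out of luciferin formed by 5 nM human CYP2D6 demethylating 30 uM Luciferin-ME EGE (Km level) over 60 min at room temperature after NADPH regeneration addition. Data normalized to full inhibition by 1.43 uM quinidine.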
Chain of Cytochrome P450 2D6 (Homo sapiens) (P10635 whole entry, looked up): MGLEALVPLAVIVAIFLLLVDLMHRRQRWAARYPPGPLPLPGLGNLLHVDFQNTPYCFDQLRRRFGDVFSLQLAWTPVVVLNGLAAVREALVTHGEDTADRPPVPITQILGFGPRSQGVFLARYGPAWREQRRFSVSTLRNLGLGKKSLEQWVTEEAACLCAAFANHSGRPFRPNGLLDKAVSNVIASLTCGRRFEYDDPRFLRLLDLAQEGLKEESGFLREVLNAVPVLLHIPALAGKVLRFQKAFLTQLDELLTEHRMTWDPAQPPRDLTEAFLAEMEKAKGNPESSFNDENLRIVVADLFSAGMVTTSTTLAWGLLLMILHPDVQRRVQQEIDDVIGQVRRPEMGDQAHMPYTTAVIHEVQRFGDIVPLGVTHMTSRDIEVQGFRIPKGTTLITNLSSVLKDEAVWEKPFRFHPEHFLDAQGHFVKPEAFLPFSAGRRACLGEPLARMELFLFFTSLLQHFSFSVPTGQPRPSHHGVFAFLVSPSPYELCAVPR
On to `COc1ccc2[nH]cc(CCNc3ncnc4ccc(-c5ccc6c(c5)OCO6)cc34)c2c1`, for which the Potency was 2510 nM (active).

`Cc1cc(C)c(S(=O)(=O)Nc2ccccc2C(F)(F)F)c(C)c1`: the Potency was 6310 nM (active).

Regarding `CN(Cc1ccco1)c1ncnc2ccc(-c3ccc4c(c3)OCO4)cc12`, the Potency is 1580 nM (active).

In the case of `COc1cc2ccc(=O)oc2cc1O`, the Potency result was “inactive”.

With `CC[C@@]12CCCN3CCc4c(n(c5ccccc45)[C@](O)(C(=O)OC)C1)[C@H]32`, the Potency was 251 nM (active).

`COc1cc2c(cc1OC)C(=O)Cc1ccc3c(c1CN(C)CC2)OCO3`: the Potency is 25.1 nM (active).

In the case of `COc1ccc2[nH]cc(CCNc3ncnc4ccc(-c5ccccc5C#N)cc34)c2c1`, the Potency is 7940 nM (active).
